Experiment [1] in a line: ATG_XTT_Cytotoxicity: Cytotoxicity Assessment in the Attagene TRANS-FACTORIAL HepG2 Assay (AID 2283584).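 For AC50: XTT signal for cell number as viability in transfected HepG2 cells; cells exposed to compound for 24 h before reading; active means loss of viability signal versus DMSO baseline.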 The method in brief:
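HepG2 cells transiently transfected with GAL4-UAS multiple reporter units, dosed 24 h; cytotoxicity read by XTT as loss of signal versus DMSO baseline.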

For experiment [2], the target named is Cellular tumor antigen p53 (Homo sapiens) (UniProt P04637). Description: TOX21_p53_BLA_p2_ratio: Tox21 HCT-116 p53 Agonism Beta-lactamase Assay, Ratio, Phase 2 (AID 2283592). The method in brief:
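HCT-116 cells with p53-responsive beta-lactamase reporter, 4000 cells/well, preincubated 5 h, then compound in DMSO (217-fold dilution) for 16 h at 37C. CCF4-AM substrate 2 h at room temperature; 460/530 nm emission ratio fitted upward versus DMSO.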

The target is the same in experiment [3]. Description: TOX21_p53_BLA_p3_ratio: Tox21 HCT-116 p53 Agonism Beta-lactamase Assay, Ratio, Phase 3 (AID 2283596). The method in brief: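 HCT116 p53-bla cells (4000/well) given compound in DMSO (217-fold dilution) after 5 h, incubated 16 h at 37C. CCF4-AM substrate 2 h at room temperature; 460/530 nm emission ratio, gain fitted against DMSO.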
For experiment [4] the target is unchanged. As to the kind of experiment: TOX21_p53_BLA_p5_ratio: Tox21 HCT-116 p53 Agonism Beta-lactamase Assay, Ratio, Phase 5 (AID 2283599). The method in brief: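 HCT-116 p53-bla cells (4000/well) plated 5 h, dosed with compound (217-fold DMSO dilution) for 16 h at 37 C; CCF4-AM substrate 2 h at room temperature. Activity is the 460/530 nm emission ratio (405 nm excitation), fitted in gain-of-signal direction versus DMSO.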

Experiment [5] has the same target. As to the kind of experiment: TOX21_p53_BLA_p4_ratio: Tox21 HCT-116 p53 Agonism Beta-lactamase Assay, Ratio, Phase 4 (AID 2283601). The method in brief:
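HCT-116 p53 beta-lactamase reporter cells (4000/well) preincubated 5 h, then compound (217-fold dilution of DMSO stock) for 16 h at 37C. CCF4-AM substrate added 2 h at room temperature; 460/530 nm emission ratio fitted upward versus DMSO.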

Experiment [6] in a line: TOX21_p53_BLA_p3_viability: Viability Assessment in the Tox21 HCT-116 p53 Agonism Beta-lactamase Assay, Phase 3 (AID 2283593).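 Note: cells exposed to compound for 16 h before reading.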 The method in brief:
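HCT116 cells, 4000/well, dosed 5 h after plating by pin transfer (217-fold dilution from DMSO stock) and incubated 16 h at 37C, 5% CO2. Viability read as ATP luminescence with CellTiter-Glo after 30 min at room temperature.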

The nature of experiment [7]: TOX21_p53_BLA_p4_viability: Viability Assessment in the Tox21 HCT-116 p53 Agonism Beta-lactamase Assay, Phase 4 (AID 2283597).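 Note: hits lower the luminescence signal meaning cytotoxicity.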 The method in brief:
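HCT-116 p53-bla cells, 4000/well, dosed after 5 h attachment and incubated 16 h at 37 °C, 5% CO2. Viability from CellTiter-Glo ATP luminescence after 30 min at room temperature, taken after the beta-lactamase read; loss of signal indicates cytotoxicity.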

Experiment [8] can be described thus: TOX21_p53_BLA_p5_viability: Viability Assessment in the Tox21 HCT-116 p53 Agonism Beta-lactamase Assay, Phase 5 (AID 2283600). The method in brief:
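HCT-116 p53 beta-lactamase reporter cells, 4000/well, were exposed to compound (pin transfer, 217-fold dilution) for 16 hours at 37C. Cellular ATP was read by CellTiter-Glo luminescence after 30 min at room temperature.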

The nature of experiment [9]: TOX21_p53_BLA_p2_viability: Viability Assessment in the Tox21 HCT-116 p53 Agonism Beta-lactamase Assay, Phase 2 (AID 2283591).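 Note: compound exposure lasted 16 h at 37 °C; actives lower the ATP signal meaning cytotoxicity.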 The method in brief:
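HCT116 p53-bla cells, 4000/well, dosed after 5 h plating (217-fold dilution of DMSO stocks) and incubated 16 h at 37C. Viability taken as cellular ATP by CellTiter-Glo luminescence after 30 min RT; signal loss marks cytotoxicity.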

Experimental findings from PubChem BioAssay (EPA / NIEHS) are described below.

Records with an inconclusive call do not appear. Calls of active or inactive are those of the source. Rule for the calls: active = hit-call score of the fitted dose curve at least 0.9, where 1 is the maximum; inconclusive = response in the unintended direction; inactive = score below 0.9.

The term AC50 denotes the concentration giving half of the maximal activity seen.

Sequence of Cellular tumor antigen p53 (Homo sapiens) (P04637 whole entry, looked up): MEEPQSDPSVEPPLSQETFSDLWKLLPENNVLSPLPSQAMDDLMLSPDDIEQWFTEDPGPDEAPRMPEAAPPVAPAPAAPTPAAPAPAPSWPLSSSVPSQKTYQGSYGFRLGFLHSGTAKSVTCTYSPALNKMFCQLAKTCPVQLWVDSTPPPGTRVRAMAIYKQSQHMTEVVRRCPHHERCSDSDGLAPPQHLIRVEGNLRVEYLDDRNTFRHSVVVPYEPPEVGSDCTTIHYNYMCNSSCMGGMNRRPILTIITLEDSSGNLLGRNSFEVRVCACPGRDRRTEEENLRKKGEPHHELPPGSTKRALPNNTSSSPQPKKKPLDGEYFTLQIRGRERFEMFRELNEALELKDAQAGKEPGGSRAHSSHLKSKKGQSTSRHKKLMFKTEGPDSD

With `COCCc1ccc(OCC(O)CNC(C)C)cc1` (stereo unspecified), the compound was classed as inactive in experiment [1], in [2], in experiment [3], in [4] and in experiment [5].
As for `CN(C)C(=O)Nc1ccc(Oc2ccc(Cl)cc2)cc1`, the compound was called inactive in [1], in experiment [2], in experiment [6], in experiment [3], in experiment [7] and in experiment [4]. Further, the compound was called inactive in experiment [8] and in experiment [5].
As for `CCCCCC(C)=O`, the compound was classed as inactive in experiment [1], in experiment [2], in [3], in [7], in [4] and in [5].
With `CCN(CC)C(=O)N(CC)CC`, the compound was called inactive in experiment [1], in experiment [2], in experiment [6], in experiment [3] and in [7].
With `Cc1cc(=O)oc2cc(N(C)C)ccc12`, the result in experiment [1] and in experiment [6] was inactive. Besides, the half-maximal activity concentration (AC50) in [2] is 51.5 µM (active); in experiment [3] it was 50.6 µM (active); in experiment [4], 47.9 µM (active); in [5], 53.6 µM (active).
For `CCCCCCCCCCCCN1CCCCCC1=O`, the half-maximal activity concentration (AC50) in [1] was 29.9 µM (active). For the same compound, the outcome in experiment [2], in [6], in [3], in experiment [4] and in [5] was inactive.
On to `O=C1CCCC=CCCCCCCCCCC1`, for which the compound was classed as inactive in experiment [1], in experiment [2], in experiment [3] and in experiment [7].
Take `CC(=O)C(C)O` (stereo unspecified): the call in [1], in experiment [2], in [6], in experiment [3], in experiment [7] and in [4] was inactive. In experiment [5], the outcome was inactive.
As to `N#Cc1cscn1`, the outcome in [1], in experiment [2], in experiment [6], in [3], in experiment [7] and in experiment [8] was inactive. For the same compound, the result in experiment [5] was inactive.
For the compound `C[C@@H]1CCN(C(=O)[C@H](CCCN=C(N)N)NS(=O)(=O)c2cccc3c2NC[C@H](C)C3)[C@@H](C(=O)O)C1`, the result in experiment [1], in experiment [2], in experiment [3], in experiment [4], in experiment [8] and in experiment [5] was inactive.
With `CC(=O)O[C@H]1C[C@@H]2CC[C@@]1(C)C2(C)C`, the result in experiment [1], in [2], in [3], in experiment [4] and in experiment [8] was inactive.
`OC[C@H]1O[C@@H](Oc2ccc(O)cc2)[C@H](O)[C@@H](O)[C@@H]1O`: the compound was called inactive in experiment [1], in [2], in experiment [6], in experiment [3], in experiment [4] and in [8]. In addition, the outcome in experiment [5] was inactive.
Regarding `CCCC[O][Al]([O]CCCC)[O]CCCC`, the outcome in experiment [1], in experiment [2], in [3], in experiment [7], in experiment [4] and in experiment [5] was inactive.
As for `O=C(O)COCC(=O)O`, the result in experiment [1], in experiment [2], in experiment [3], in experiment [8] and in experiment [5] was inactive.
Regarding `Cc1c(Cl)cccc1[N+](=O)[O-]`, the result in [1], in experiment [2], in experiment [6], in experiment [3] and in experiment [4] was inactive.
On to `O=C1OC[C@H](Cc2cccc(O)c2)[C@H]1Cc1cccc(O)c1`, for which the result in experiment [1], in experiment [9], in experiment [4], in experiment [8] and in [5] was inactive.
Regarding `CCCCC(CC)(CO)CO`, the result in experiment [1], in experiment [2], in experiment [6], in experiment [4], in [8] and in experiment [5] was inactive.
Take `Nc1ccc(NCCO)c([N+](=O)[O-])c1`: the compound was called inactive in [1], in [2], in [7], in [4] and in experiment [5].
In the case of `ON=C1CCCCC1`, the compound was called inactive in [1], in [2], in experiment [3], in experiment [7], in experiment [4] and in experiment [8]. The outcome in [5] was inactive.
`O=CN1CCOCC1`: the result in experiment [1], in experiment [9], in [4] and in experiment [5] was inactive.
In the case of `CCCC(C)C(O)CC` (stereo unspecified), the result in experiment [1], in experiment [2], in [6], in [3], in [7] and in [5] was inactive.
For the compound `Cc1ccc(S(N)(=O)=O)cc1`, the outcome in [1], in experiment [2], in experiment [6], in [3], in [4] and in experiment [5] was inactive.
Turning to `CC(C)CC(C)CC(O)CC(C)C` (stereo unspecified), the result in [1], in [2], in experiment [6], in experiment [3], in experiment [4] and in experiment [5] was inactive.
Consider `CC1=NN(c2ccc(S(=O)(=O)O)cc2)C(=O)C1`, for which the compound was called inactive in experiment [1], in experiment [2], in [3], in [4] and in experiment [8].
Take `C=C[Si]1(C)O[Si](C)(C=C)O[Si](C)(C=C)O[Si](C)(C=C)O1` (stereo unspecified): the compound was called inactive in experiment [1], in experiment [2], in experiment [6], in experiment [3] and in [5].
Regarding `Cc1ccc(OC(=O)c2ccccc2O)cc1`, the result in [1], in experiment [2], in experiment [6], in experiment [3], in experiment [4] and in [8] was inactive.
Regarding `CC(=O)OCCCc1ccccc1`, the call in [1], in experiment [2], in experiment [6], in [3], in experiment [4] and in experiment [5] was inactive.
Regarding `C[Si](C)(C)O[Si](C)(C)C`, the compound was classed as inactive in experiment [1], in experiment [2], in [6], in [3], in experiment [4] and in experiment [5].
